A short description of experiment [1]: Caspase-3/7 induction in HepG2 cells by small molecules, qHTS assay (AID 1346978). Note: nearly all actives have a fitted effect of over 15% in size. Note: potency is the fitted concentration of half-maximal effect. In a few lines:
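Wild-type HepG2 cells, 2,000/well, settled 5 hr at 37 C and 5% CO2, then compound-treated for 17 hr; caspase-3/7 activity read by luminescent Caspase-Glo 3/7 after 30 min at room temperature.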

Experiment [2] is described as follows: Caspase-3/7 induction in CHO-K1 cells by small molecules, qHTS cell viability counter screen (AID 1346979). Note: nearly all actives have a fitted effect of over 35% in size. Note: potency is the fitted concentration of half-maximal effect. In a few lines:
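To flag cytotoxic compounds, treated CHO-K1 wild-type cells were given CellTiter-Fluor at 16hr and read fluorescently after 1hr at 37C; the caspase-3/7 luminescence was measured in these same wells.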
A general note: Quantitative high-throughput screening tests each substance at several concentrations.

Experiment [3] is described as follows: Caspase-3/7 induction in CHO-K1 cells by small molecules, qHTS assay (AID 1346980). Note: nearly all actives have a fitted effect of over 15% in size. In a few lines:
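Wild-type CHO-K1 cells exposed to compounds for 17hr at 37 C, 5% CO2. Caspase-3/7 activity then measured by Caspase-Glo 3/7 luminescence after 30min at room temperature.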

The target of experiment [4] is Nuclear receptor subfamily 1 group I member 2 (Homo sapiens) (UniProt O75469). The experiment in a line: Human pregnane X receptor (PXR) small molecule agonists, qHTS assay (AID 1346982). Note: nearly all actives have a fitted effect of over 35% in size. Note: potency is the fitted concentration of half-maximal effect. A digest of the protocol: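 Stable HepG2 line reporting PXR-mediated CYP3A4 expression via luciferase. Treatment: 24 hr with compounds in DMSO at 37 C. Detection: ONE-Glo luminescence.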
Nuclear receptor subfamily 1 group I member 2 (Homo sapiens), sequence (O75469 whole entry, looked up): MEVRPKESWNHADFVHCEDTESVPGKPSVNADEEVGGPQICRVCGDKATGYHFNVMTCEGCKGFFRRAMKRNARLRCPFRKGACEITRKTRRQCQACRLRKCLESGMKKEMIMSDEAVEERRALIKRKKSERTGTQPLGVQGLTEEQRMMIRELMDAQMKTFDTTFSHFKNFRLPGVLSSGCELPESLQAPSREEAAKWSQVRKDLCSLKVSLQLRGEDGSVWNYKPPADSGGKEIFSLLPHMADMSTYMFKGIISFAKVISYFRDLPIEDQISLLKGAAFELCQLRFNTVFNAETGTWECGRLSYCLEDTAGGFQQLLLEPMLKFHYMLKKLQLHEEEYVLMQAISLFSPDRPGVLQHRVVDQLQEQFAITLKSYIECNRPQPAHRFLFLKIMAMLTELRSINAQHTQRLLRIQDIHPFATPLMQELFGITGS

Experiment [5] has as its target Cytochrome P450 2C9 (Homo sapiens) (UniProt P11712). The experiment in a line: Cytochrome P450 Family 2 Subfamily C Member 9 (CYP2C9) small molecule antagonists: luciferase reporter qHTS assay (AID 1671198). For activity change, negative = inhibition: series mostly up to about 120 µM. Note: nearly all actives have a fitted effect of over 50% in size. Note: potency is the fitted concentration of half-maximal effect. A digest of the protocol:
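P450-Glo proluciferin substrate with CYP2C9 enzyme; 10 min RT preincubation, then NADPH regeneration 1 h at 37C; luciferin detection reagent 20 min RT, luminescence in relative luminescence units.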
A general note: A reporter such as luciferase makes a cellular process visible.

Experiment [6] deals with Cytochrome P450 1A2 (Homo sapiens) (UniProt P05177). Put plainly: Cytochrome P450 Family 1 Subfamily A Member 2 (CYP1A2) small molecule antagonists: luciferase reporter qHTS assay (AID 1671199). For activity change, negative = inhibition: series mostly up to about 120 µM. Note: nearly all actives have a fitted effect of over 50% in size. Note: potency is the fitted concentration of half-maximal effect. In a few lines:
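Read-out is luminescence from luciferin detection reagent (20 min) proportional to CYP1A2 activity; compounds in DMSO preincubated 10 min with enzyme and proluciferin substrate, then NADPH regeneration solution, 1 h, room temperature.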

Experiment [7] deals with Voltage-gated inwardly rectifying potassium channel KCNH2 (Homo sapiens) (UniProt Q12809). Put plainly: Human Ether-a-go-go-Related Gene (hERG) channel small molecule antagonists: fluorescence cell-based qHTS assay (AID 1671200).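 For activity change, negative = inhibition: hERG-expressing U2OS cells given a thallium stimulus after FluxOR II dye loading; series mostly up to about 77 µM.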 Note: nearly all actives have a fitted effect of over 50% in size. Note: potency is the fitted concentration of half-maximal effect. In a few lines: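 Measured: Tl+ flux via fluorescence (480/540 nm) in hERG-expressing U2OS cells after 1 h dye loading at room temperature.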
Voltage-gated inwardly rectifying potassium channel KCNH2 (Homo sapiens), sequence (Q12809 whole entry, looked up): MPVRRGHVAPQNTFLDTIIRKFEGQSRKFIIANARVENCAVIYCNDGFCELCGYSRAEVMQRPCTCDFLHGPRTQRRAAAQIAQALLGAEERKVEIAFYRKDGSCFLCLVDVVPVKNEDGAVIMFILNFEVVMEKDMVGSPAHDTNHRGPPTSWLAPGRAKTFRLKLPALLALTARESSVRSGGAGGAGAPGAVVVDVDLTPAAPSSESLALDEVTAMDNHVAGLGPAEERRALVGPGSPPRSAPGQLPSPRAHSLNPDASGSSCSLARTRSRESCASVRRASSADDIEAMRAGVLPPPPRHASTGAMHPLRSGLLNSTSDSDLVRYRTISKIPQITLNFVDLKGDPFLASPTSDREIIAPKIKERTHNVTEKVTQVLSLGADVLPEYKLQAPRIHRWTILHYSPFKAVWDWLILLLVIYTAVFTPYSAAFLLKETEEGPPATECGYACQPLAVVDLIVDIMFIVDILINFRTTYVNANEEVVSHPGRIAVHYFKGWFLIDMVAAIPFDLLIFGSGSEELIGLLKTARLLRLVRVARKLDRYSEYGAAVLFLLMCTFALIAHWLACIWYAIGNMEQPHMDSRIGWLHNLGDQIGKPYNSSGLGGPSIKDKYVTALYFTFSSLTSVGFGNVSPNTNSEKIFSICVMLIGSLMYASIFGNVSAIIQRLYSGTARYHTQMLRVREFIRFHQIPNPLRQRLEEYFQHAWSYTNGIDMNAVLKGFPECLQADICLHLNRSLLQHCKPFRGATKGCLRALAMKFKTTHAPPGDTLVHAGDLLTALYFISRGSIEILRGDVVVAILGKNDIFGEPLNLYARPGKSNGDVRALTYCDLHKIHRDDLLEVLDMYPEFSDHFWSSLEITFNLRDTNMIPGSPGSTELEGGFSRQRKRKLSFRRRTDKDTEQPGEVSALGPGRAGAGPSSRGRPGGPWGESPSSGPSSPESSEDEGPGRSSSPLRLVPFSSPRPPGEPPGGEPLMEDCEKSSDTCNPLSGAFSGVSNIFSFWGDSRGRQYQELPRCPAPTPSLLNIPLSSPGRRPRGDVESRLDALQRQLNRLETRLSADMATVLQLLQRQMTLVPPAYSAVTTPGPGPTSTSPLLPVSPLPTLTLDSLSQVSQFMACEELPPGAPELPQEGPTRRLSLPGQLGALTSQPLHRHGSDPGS
Experiment [8] concerns the target Cytochrome P450 3A4 (Homo sapiens) (UniProt P08684). Put plainly: Cytochrome P450 Family 3 Subfamily A Member 4 (CYP3A4) small molecule antagonists: luciferase reporter qHTS assay (AID 1671201). For activity change, negative = inhibition: series mostly up to about 120 µM. Note: nearly all actives have a fitted effect of over 50% in size. Note: potency is the fitted concentration of half-maximal effect. A digest of the protocol:
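Setup: enzyme-substrate mix, compound pin transfer, 10 min RT. Reaction: NADPH regeneration solution, 1 h RT. Readout: detection reagent stops turnover, luminescence measured after 20 min, expressed in relative luminescence units.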

Experiment [9] concerns the target Cytochrome P450 2D6 (Homo sapiens) (UniProt P10635). The experiment in a line: Cytochrome P450 Family 2 Subfamily D Member 6 (CYP2D6) small molecule antagonists: luciferase reporter qHTS assay (AID 1671196). For activity change, negative = inhibition: series mostly up to about 120 µM. Note: nearly all actives have a fitted effect of over 50% in size. Note: potency is the fitted concentration of half-maximal effect. In a few lines:
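Chemicals tested for interference with CYP2D6 activity; proluciferin substrate, NADPH regeneration, 1 h at room temperature, luminescent detection.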

Experiment [10] has as its target Cytochrome P450 2C19 (Homo sapiens) (UniProt P33261). The experiment in a line: Cytochrome P450 Family 2 Subfamily C Member 19 (CYP2C19) small molecule antagonists: luciferase reporter qHTS assay (AID 1671197). For activity change, negative = inhibition: series mostly up to about 120 µM. Note: nearly all actives have a fitted effect of over 65% in size. Note: potency is the fitted concentration of half-maximal effect. In a few lines: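 CYP2C19 P450-Glo, 1536-well qHTS. Cpd + enzyme/proluciferin substrate 10 min RT; + NADPH regen, 37C 1 h; stop with luciferin detection reagent, 20 min RT, luminescence (RLU). Pos ctrl ketoconazole.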

Experiment [11] in a line: Caspase-3/7 induction in HepG2 cells by small molecules, qHTS cell viability counter screen (AID 1346981). Note: series mostly up to about 92 µM; nearly all actives have a fitted effect of over 30% in size. A digest of the protocol: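 Treatment of HepG2 cells with DMSO-delivered compounds ran 16 hr at 37 C following a 5-hr pre-incubation of 2,000 cells/well. CellTiter-Fluor fluorescence, read after 1 hr, served as the viability measure in a qHTS format.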
Experiment [12] deals with Nuclear receptor subfamily 1 group I member 2 (Rattus norvegicus) (UniProt Q9R1A7). The experiment in a line: Rat pregnane X receptor (rPXR) activation by small molecules, qHTS assay (AID 1346983). Note: nearly all actives have a fitted effect of over 20% in size. Particulars: rPXR luciferase reporter cells, One-Glo luminescence, 24 h; max activation: stronger effect = higher value. A digest of the protocol: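 Cell-based rPXR activation assay: rPXR cells, 2,000 per well, rested 5hr at 37 C, then exposed to compounds in DMSO for 24 hr at 37 C. Luciferase activity read by One-Glo luminescence after 30 min at room temperature.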
Nuclear receptor subfamily 1 group I member 2 (Rattus norvegicus), sequence (Q9R1A7 whole entry, looked up): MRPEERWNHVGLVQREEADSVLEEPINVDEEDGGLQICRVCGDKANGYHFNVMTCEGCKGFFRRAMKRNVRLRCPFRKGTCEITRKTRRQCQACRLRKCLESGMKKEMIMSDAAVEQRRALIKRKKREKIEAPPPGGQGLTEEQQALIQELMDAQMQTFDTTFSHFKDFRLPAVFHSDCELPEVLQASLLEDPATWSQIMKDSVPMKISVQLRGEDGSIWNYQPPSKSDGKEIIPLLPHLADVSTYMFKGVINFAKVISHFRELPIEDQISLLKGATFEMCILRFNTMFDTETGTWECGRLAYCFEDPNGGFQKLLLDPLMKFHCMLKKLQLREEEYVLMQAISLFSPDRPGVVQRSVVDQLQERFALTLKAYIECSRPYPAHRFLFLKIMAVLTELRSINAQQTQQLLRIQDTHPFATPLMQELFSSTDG

The target in experiment [13] is Nuclear receptor subfamily 1 group I member 2 (Homo sapiens) (UniProt O75469). The experiment in a line: CYP3A4 induction through human pregnane X receptor (PXR) by small molecules, qHTS assay (AID 1346984). Note: nearly all actives have a fitted effect of over 40% in size. A digest of the protocol:
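After 24 h at 37C with compound, DPX-2 cells (HepG2, co-transfected PXR response element and CYP3A4 promoter-luciferase) got 3uM final P450-Glo Luciferin-IPA for 3 h; One-Glo luminescence followed.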

For experiment [14] the target is unchanged. The experiment in a line: Human pregnane X receptor (PXR) activation by small molecules, qHTS assay (AID 1346985). Note: nearly all actives have a fitted effect of over 40% in size. A digest of the protocol:
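DPX-2 cells (HepG2 co-transfected with a PXR response element and a CYP3A4-promoter luciferase construct) were seeded at 2,000 per well, rested 5 hr at 37C, then exposed to DMSO-dissolved compounds for 24 hr. Activation was read as luciferase luminescence.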

SMILES strings stand for the structures. Values joined by “and” are separate entries in the source; they are usually repeats but may differ in a detail not shown here. Equal entries are not always repeated. Unmarked numbers belong to inactive results. Inconclusive results are not listed. Active and inactive are the calls of the source. Calls come from the whole dose curve; as a rule, active = well fitted curve in the direction sought with a large enough effect in the repeat runs; inconclusive = weak or mixed curves; inactive = no such curve, though single readings can be large; an effect the other way counts as inactive or inconclusive.
% is set by controls: 0 for no effect and ±100 for the full control effect.

Cytochrome P450 1A2 (Homo sapiens), sequence (P05177 whole entry, looked up): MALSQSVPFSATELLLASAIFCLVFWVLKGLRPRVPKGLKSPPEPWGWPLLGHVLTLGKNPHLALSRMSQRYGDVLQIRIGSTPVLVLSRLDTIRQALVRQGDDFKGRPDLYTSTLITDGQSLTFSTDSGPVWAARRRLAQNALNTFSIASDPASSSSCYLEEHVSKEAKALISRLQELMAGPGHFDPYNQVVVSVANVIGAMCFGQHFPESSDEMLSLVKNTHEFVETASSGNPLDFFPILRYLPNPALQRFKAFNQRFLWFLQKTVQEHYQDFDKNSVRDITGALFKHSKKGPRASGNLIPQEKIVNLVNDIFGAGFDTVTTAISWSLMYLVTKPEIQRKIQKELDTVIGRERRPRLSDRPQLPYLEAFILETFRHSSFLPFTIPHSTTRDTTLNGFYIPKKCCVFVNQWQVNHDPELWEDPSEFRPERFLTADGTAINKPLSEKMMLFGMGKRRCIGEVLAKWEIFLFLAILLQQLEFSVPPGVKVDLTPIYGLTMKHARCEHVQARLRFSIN
Cytochrome P450 2C9 (Homo sapiens), sequence (P11712 whole entry, looked up): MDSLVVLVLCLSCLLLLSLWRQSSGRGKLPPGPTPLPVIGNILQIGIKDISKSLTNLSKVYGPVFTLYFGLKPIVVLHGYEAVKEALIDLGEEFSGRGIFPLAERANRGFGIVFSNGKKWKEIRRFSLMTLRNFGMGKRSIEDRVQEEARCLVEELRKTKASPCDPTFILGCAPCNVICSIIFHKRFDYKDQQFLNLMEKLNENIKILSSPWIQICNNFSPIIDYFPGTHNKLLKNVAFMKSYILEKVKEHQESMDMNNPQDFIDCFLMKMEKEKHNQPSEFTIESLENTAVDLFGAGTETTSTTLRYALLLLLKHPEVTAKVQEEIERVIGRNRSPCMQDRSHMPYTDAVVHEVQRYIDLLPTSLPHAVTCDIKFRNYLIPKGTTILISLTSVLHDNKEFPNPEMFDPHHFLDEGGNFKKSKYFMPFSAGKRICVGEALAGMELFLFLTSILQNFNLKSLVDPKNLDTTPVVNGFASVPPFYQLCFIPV
Cytochrome P450 2D6 (Homo sapiens), sequence (P10635 whole entry, looked up): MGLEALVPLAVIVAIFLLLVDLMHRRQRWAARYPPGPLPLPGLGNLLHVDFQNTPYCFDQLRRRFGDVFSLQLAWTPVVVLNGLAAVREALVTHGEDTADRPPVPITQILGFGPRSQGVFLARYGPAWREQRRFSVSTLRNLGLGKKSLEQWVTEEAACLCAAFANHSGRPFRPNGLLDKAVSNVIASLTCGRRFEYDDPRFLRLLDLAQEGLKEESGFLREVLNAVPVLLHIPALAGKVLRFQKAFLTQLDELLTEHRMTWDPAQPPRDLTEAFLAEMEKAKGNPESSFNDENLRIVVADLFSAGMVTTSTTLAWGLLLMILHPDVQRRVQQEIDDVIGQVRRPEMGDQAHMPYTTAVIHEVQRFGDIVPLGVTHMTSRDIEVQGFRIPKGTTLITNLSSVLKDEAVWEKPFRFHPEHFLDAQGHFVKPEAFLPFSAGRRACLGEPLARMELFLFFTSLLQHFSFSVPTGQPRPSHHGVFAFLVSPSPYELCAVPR
Cytochrome P450 2C19 (Homo sapiens), sequence (P33261 whole entry, looked up): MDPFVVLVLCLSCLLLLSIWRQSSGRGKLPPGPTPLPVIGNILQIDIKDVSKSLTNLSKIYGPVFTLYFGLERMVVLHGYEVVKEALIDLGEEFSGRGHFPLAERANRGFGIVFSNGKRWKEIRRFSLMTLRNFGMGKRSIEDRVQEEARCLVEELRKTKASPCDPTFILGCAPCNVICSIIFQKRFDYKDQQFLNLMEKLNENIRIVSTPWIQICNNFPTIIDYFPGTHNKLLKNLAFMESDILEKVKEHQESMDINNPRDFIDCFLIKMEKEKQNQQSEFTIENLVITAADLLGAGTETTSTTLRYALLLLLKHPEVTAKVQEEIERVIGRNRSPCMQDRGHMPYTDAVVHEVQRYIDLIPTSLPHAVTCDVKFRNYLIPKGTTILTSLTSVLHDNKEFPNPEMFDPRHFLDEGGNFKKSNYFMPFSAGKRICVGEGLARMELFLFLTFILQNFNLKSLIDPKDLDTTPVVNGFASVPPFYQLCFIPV
Cytochrome P450 3A4 (Homo sapiens), sequence (P08684 whole entry, looked up): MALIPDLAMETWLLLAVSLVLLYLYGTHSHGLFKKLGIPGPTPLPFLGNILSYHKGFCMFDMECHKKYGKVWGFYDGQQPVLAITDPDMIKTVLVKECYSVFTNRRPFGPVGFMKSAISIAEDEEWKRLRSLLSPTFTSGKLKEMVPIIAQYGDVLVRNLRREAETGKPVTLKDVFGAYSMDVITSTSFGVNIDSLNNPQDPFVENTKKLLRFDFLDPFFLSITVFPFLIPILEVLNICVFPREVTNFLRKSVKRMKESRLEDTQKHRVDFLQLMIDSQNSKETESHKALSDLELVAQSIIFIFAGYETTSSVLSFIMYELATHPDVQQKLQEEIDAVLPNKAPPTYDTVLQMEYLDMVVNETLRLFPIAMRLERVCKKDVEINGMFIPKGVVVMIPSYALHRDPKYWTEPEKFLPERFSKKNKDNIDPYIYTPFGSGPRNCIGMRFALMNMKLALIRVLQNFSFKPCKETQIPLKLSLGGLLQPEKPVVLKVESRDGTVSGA

With `O=C(Nc1ccc(Cl)c(Cl)c1)c1cc(Cl)cc(Cl)c1O`, the Potency entry in [1], in experiment [3] and in [7] was “inactive” throughout. Besides, the Potency in experiment [2] is 7.7 µM (active); in experiment [4], 10.9 µM (active); in experiment [5], 11.2 µM (active); in experiment [6], 20 µM (active); in [8], 17.8 µM (active).

As to `SCCCCCCCCS`, the Potency result in experiment [1], in experiment [2], in experiment [3], in experiment [9], in experiment [10] and in experiment [5] was “inactive” each time. Moreover, the Potency result in experiment [6], in experiment [7] and in experiment [8] was “inactive” in each case.

Take `Cc1ccc(-n2[nH]c(C)c(N=Nc3cccc(-c4cccc(C(=O)O)c4)c3O)c2=O)cc1C`: the Potency entry in [1], in experiment [4], in experiment [10], in experiment [6], in experiment [7] and in experiment [8] was “inactive” throughout. Further, the Potency in [2] was 26.6 µM (active).

In the case of `CC(C)c1ccc(O)c(C(C)C)c1`, the Potency is 61.1 µM (active) in experiment [1], 7.1 µM (active) in [10], 35.6 µM (active) in experiment [5] and 31.7 µM (active) in experiment [6]. For the same compound, the Potency result in [3], in experiment [11], in experiment [4] and in [9] was “inactive” throughout.

With `Cc1ccc(N)cc1O`, the Potency result in experiment [1], in [11] and in experiment [7] was “inactive” throughout. Also, the Potency was 52.9 µM (active) in experiment [2]; 3.66 µM (active) in [9]; 3.56 µM (active) in [10]; 21.8 µM (active) in experiment [5]; 11.1 µM (active) in experiment [6].

For `Oc1ccc(-c2ccccc2)c(Cl)c1`, the Potency entry in [1], in [3], in [11], in [7] and in experiment [8] was “inactive” throughout. The Potency in experiment [4] is 24.3 µM (active); in [10] it was 22.4 µM (active); in experiment [5], 35.6 µM (active); in experiment [6], 12.6 µM (active).

On to `CC1=CCC(=O)O1`, for which the Potency result in experiment [1], in experiment [3], in experiment [11], in experiment [4], in experiment [9] and in experiment [10] was “inactive” in each case. Moreover, the Potency entry in experiment [5], in experiment [6], in experiment [7] and in experiment [8] was “inactive” in each case.

Take `CCN1CCN(c2cc(-c3ccc(F)cc3)c3c(n2)CCCCCC3)CC1`: the caspase activation in [1] is 0.316% [at 19 µM]. Also, the caspase-3/7 activation in experiment [3] is 1.46% [at 19 µM]. The activity change, negative = cytotoxicity in experiment [11] is -1.31% [at 19 µM]. Moreover, the activation in experiment [4] was -23.7% [at 19 µM]. Moreover, the Potency is 6.74 µM (active) in experiment [9] and 4.65 µM (active) in [7]. Further, the activity change, negative = inhibition in experiment [10] is -2.56% [at 23.6 µM]; in experiment [5], -5.46% [at 23.6 µM].

As for `CO[Si](CCC1CCC2OC2C1)(OC)OC` (centres undefined), the Potency result in experiment [1], in experiment [2], in experiment [11], in experiment [9], in [10] and in [5] was “inactive” in each case. The Potency entry in experiment [6], in experiment [7] and in experiment [8] was “inactive” throughout.

For `CCOC(=O)CN`, the Potency result in experiment [1], in [2], in experiment [11], in experiment [10], in experiment [5] and in experiment [6] was “inactive” throughout. The Potency result in experiment [7] and in [8] was “inactive” in each case.

In the case of `CC(C)=CC1CC(C)CCO1` (centres undefined), the Potency entry in experiment [1], in experiment [3], in [11], in experiment [4], in experiment [9] and in [10] was “inactive” each time. The Potency entry in experiment [5], in experiment [6], in experiment [7] and in experiment [8] was “inactive” in each case.

As to `CCN(CC)CCSC(=O)C(c1ccccc1)c1ccccc1`, the Potency entry in [1], in experiment [3], in [11], in [13] and in [14] was “inactive” in each case. Also, the max activation in experiment [12] was 3.39% and -0.327%. For the same compound, the Potency in experiment [9] was 4.9 µM (active); in [10], 6.92 µM (active); in experiment [5], 17.4 µM (active); in experiment [6], 15.5 µM (active); in experiment [7], 2.68 µM (active).

Turning to `COC(=O)CC(C)CCC=C(C)C` (centres undefined), the Potency result in experiment [1], in [3], in experiment [11], in experiment [4], in [9] and in experiment [10] was “inactive” in each case. The Potency result in experiment [5], in experiment [7] and in experiment [8] was “inactive” throughout.

On to `S=P(N1CC1)(N1CC1)N1CC1`, for which the Potency result in experiment [1], in [3], in [11], in experiment [13], in experiment [14] and in experiment [7] was “inactive” throughout. For the same compound, the max activation in experiment [12] is -4.01%. In addition, the Potency in [9] is 48.6 µM (active); in experiment [10], 9.42 µM (active); in [5], 19.3 µM (active); in experiment [6], 57.7 µM (active).

Turning to `CCc1c(C(=O)O)c(=O)cnn1-c1ccc(Cl)cc1`, the Potency entry in [1], in [3], in [11], in experiment [9], in experiment [10] and in experiment [5] was “inactive” each time. The Potency result in experiment [6], in experiment [7] and in experiment [8] was “inactive” each time.

For the compound `Brc1ccccn1`, the Potency result in experiment [1], in experiment [3], in experiment [11], in [4], in experiment [9] and in experiment [10] was “inactive” in each case. Besides, the Potency result in [5], in [6], in experiment [7] and in experiment [8] was “inactive” in each case.

With `CN(C)CCCN1c2ccccc2CCc2ccccc21`, the Potency entry in experiment [1] and in [3] was “inactive” each time.

Turning to `CC1=C(/C=C/C(C)=C/C=C/C(C)=C\C=O)C(C)(C)CCC1`, the Potency result in [1] was “inactive”. The Potency in experiment [2] is 57.9 µM (active); in experiment [10], 37.8 µM (active); in [5], 59.9 µM (active); in experiment [8], 30 µM (active).

On to `CCCCCCCC(OC)OC`, for which the Potency entry in [1], in experiment [3], in experiment [11], in [4], in [9] and in experiment [10] was “inactive” throughout. Further, the Potency result in experiment [5], in experiment [6], in experiment [7] and in [8] was “inactive” in each case.

Take `CCCN(CCc1cccs1)[C@H]1CCc2c(O)cccc2C1`: the Potency entry in [1], in experiment [3], in experiment [11], in experiment [4], in experiment [13] and in experiment [14] was “inactive” throughout. In addition, in [8], the Potency entry is “inactive”. For the same compound, the max activation in [12] was -1.95%. Also, the Potency in experiment [9] is 0.389 µM (active); in [10], 2.45 µM (active); in experiment [5] it was 15.5 µM (active); in experiment [7] it was 3.01 µM (active).

Regarding `Cc1occc1SSc1ccoc1C`, the Potency result in experiment [1], in experiment [3], in experiment [11], in experiment [9] and in [10] was “inactive” in each case. In addition, the Potency in experiment [5] was 56.4 µM (active).

For the origin of these results see PubChem BioAssay (Tox21).
